# Reference: PubChem BioAssay AID1159580 (chemical genetic matrix, 2015)
# About 2,000 (36%) of roughly 5,500 compounds were called active. Roughly 18% stayed inconclusive and do not appear here. Some of the results follow. A number with no mark means an inactive call. Rule as the data show it: active = normalized growth mostly below about 0.91 (no sharp cut-off); inconclusive = no clear call, values can overlap the other calls; inactive = mostly above about 0.92.
# Assay: chemical genetic growth profiling, strain panel (AID 1159580);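 also: tested at 20 µM; growth read once vehicle control cultures reached saturation at 30 °C; 1 = growth at the plate median or of vehicle wells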
# Settings: S. cerevisiae deletion strains, growth OD
# [1] = locus YAL040C, strain CLN3, stronger effect = lower value
# [2] = locus YCL061C, strain MRC1 (second series), stronger effect = lower value
# [3] = locus YDR363W, strain ESC2, stronger effect = lower value
# [4] = locus YER002W, strain NOP16, stronger effect = lower value
# [5] = locus YJR075W, strain HOC1, stronger effect = lower value
# [6] = locus YMR307W, strain GAS1, stronger effect = lower value
# [7] = locus YNL153C, strain GIM3, stronger effect = lower value
# [8] = locus YNL175C, strain NOP13, stronger effect = lower value
# [9] = locus YNL197C, strain WHI3, stronger effect = lower value
# [10] = locus YNL224C, strain SQS1, stronger effect = lower value
# [11] = locus YNL322C, strain KRE1, stronger effect = lower value
# [12] = locus YOR083W, strain WHI5 (second series), stronger effect = lower value
# [13] = locus YAL013W, strain DEP1, stronger effect = lower value
# [14] = locus YDR150W, strain NUM1, stronger effect = lower value
# [15] = locus YPL055C, strain LGE1, stronger effect = lower value
compound,measurement,setting,value
CCCC(=O)NCCc1c2n(c3ccc(OC)cc13)CCCc1ccccc1-2,normalized growth,[1],0.991
same,normalized growth,[2],1.01
same,normalized growth,[3],0.998
same,normalized growth,[4],0.996
same,normalized growth,"locus YGR078C, strain PAC10, stronger effect = lower value",1.01
same,normalized growth,[5],0.995
same,normalized growth,[6],1.01
same,normalized growth,[7],0.984
same,normalized growth,[8],0.99
same,normalized growth,[9],0.995
same,normalized growth,[10],0.984
same,normalized growth,[11],1.01
same,normalized growth,[12],0.972
CCCC(=O)NCCc1c2n(c3ccc(OC)cc13)Cc1ccccc1-2,normalized growth,[13],0.986
same,normalized growth,[1],1.08
same,normalized growth,[2],1.01
same,normalized growth,[14],1
same,normalized growth,[3],0.993
same,normalized growth,[4],0.995
same,normalized growth,"locus YNL128W, strain TEP1, stronger effect = lower value",0.983
same,normalized growth,[7],0.754 (active)
same,normalized growth,[8],0.964
same,normalized growth,[9],0.97
same,normalized growth,[10],0.963
same,normalized growth,[11],0.995
same,normalized growth,[12],0.686 (active)
same,normalized growth,[15],1.01
same,normalized growth,"locus YPL241C, strain CIN2, stronger effect = lower value",1.01
CC[C@H]1OC(=O)C[C@@H](O)[C@H](C)[C@@H](O[C@@H]2O[C@H](C)[C@@H](O[C@H]3C[C@@](C)(O)[C@@H](O)[C@H](C)O3)[C@H](N(C)C)[C@H]2O)[C@@H](CC=O)C[C@@H](C)C(=O)/C=C/C(C)=C/[C@@H]1CO[C@@H]1O[C@H](C)[C@@H](O)[C@@H](OC)[C@H]1OC,normalized growth,"locus YAL021C, strain ccr4, stronger effect = lower value",1.01
same,normalized growth,"locus YAL026C, strain drs2, stronger effect = lower value",0.986
same,normalized growth,"locus YAL030W, strain snc1, stronger effect = lower value",0.997
same,normalized growth,"locus YBL061C, strain skt5, stronger effect = lower value",0.986
same,normalized growth,"locus YBR009C, strain hhf1, stronger effect = lower value",1
same,normalized growth,"locus YBR023C, strain chs3, stronger effect = lower value",0.988
same,normalized growth,"locus YBR171W, strain sec66, stronger effect = lower value",0.987
same,normalized growth,"locus YBR231C, strain swc5, stronger effect = lower value",0.989
same,normalized growth,"locus YBR279W, strain paf1, stronger effect = lower value",0.994
same,normalized growth,"locus YCL011C, strain gbp2, stronger effect = lower value",0.995
same,normalized growth,"locus YCL016C, strain dcc1, stronger effect = lower value",1
same,normalized growth,"locus YCL061C, strain MRC1, stronger effect = lower value",1.01
same,normalized growth,"locus YCL069W, strain vba3, stronger effect = lower value",0.992
same,normalized growth,"locus YCR088W, strain abp1, stronger effect = lower value",1
same,normalized growth,"locus YDL005C, strain med2, stronger effect = lower value",0.986
same,normalized growth,"locus YDL040C, strain nat1, stronger effect = lower value",0.99
same,normalized growth,"locus YDR001C, strain nth1, stronger effect = lower value",0.997
same,normalized growth,"locus YDR069C, strain doa4, stronger effect = lower value",0.995
same,normalized growth,"locus YDR137W, strain rgp1, stronger effect = lower value",1.03
same,normalized growth,"locus YDR159W, strain sac3, stronger effect = lower value",0.971
same,normalized growth,"locus YDR195W, strain ref2",0.975
same,normalized growth,"locus YDR297W, strain sur2, stronger effect = lower value",0.995
same,normalized growth,"locus YDR334W, strain swr1, stronger effect = lower value",0.994
same,normalized growth,"locus YDR335W, strain msn5, stronger effect = lower value",0.98
same,normalized growth,"locus YDR392W, strain spt3, stronger effect = lower value",1.02
same,normalized growth,"locus YEL003W, strain gim4, stronger effect = lower value",0.992
same,normalized growth,"locus YEL037C, strain rad23, stronger effect = lower value",0.99
same,normalized growth,"locus YEL061C, strain CIN8 (second series), stronger effect = lower value",0.992
same,normalized growth,"locus YER015W, strain faa2, stronger effect = lower value",0.99
same,normalized growth,"locus YER016W, strain bim1, stronger effect = lower value",0.991
same,normalized growth,"locus YER111C, strain swi4, stronger effect = lower value",0.98
same,normalized growth,"locus YER155C, strain BEM2 (second series), stronger effect = lower value",0.993
same,normalized growth,"locus YFR010W, strain ubp6, stronger effect = lower value",0.988
same,normalized growth,"locus YGL167C, strain pmr1, stronger effect = lower value",0.986
same,normalized growth,"locus YGL173C, strain kem1, stronger effect = lower value",0.986
same,normalized growth,"locus YGL227W, strain vid30, stronger effect = lower value",0.988
same,normalized growth,"locus YGL240W, strain doc1, stronger effect = lower value",0.992
same,normalized growth,"locus YGL253W, strain hxk2, stronger effect = lower value",0.98
same,normalized growth,"locus YHR013C, strain ard1, stronger effect = lower value",0.985
same,normalized growth,"locus YHR027C, strain rpn1, stronger effect = lower value",0.995
same,normalized growth,"locus YHR030C, strain SLT2, stronger effect = lower value",0.953
same,normalized growth,"locus YHR079C, strain IRE1, stronger effect = lower value",0.948
same,normalized growth,"locus YHR142W, strain chs7, stronger effect = lower value",0.965
same,normalized growth,"locus YJL092W, strain hpr5, stronger effect = lower value",0.986
same,normalized growth,"locus YJL095W, strain BCK1 (second series), stronger effect = lower value",0.991
same,normalized growth,"locus YJL095W, strain BCK1, stronger effect = lower value",0.962
same,normalized growth,"locus YJL115W, strain asf1, stronger effect = lower value",0.983
same,normalized growth,"locus YJL129C, strain trk1, stronger effect = lower value",0.971
same,normalized growth,"locus YJL154C, strain vps35, stronger effect = lower value",0.994
same,normalized growth,"locus YJL164C, strain tpk1, stronger effect = lower value",0.998
same,normalized growth,"locus YJL166W, strain qcr8, stronger effect = lower value",0.991
same,normalized growth,"locus YJL187C, strain SWE1, stronger effect = lower value",0.995
same,normalized growth,"locus YJR066W, strain TOR1, stronger effect = lower value",0.918
same,normalized growth,"locus YKL160W, strain elf1, stronger effect = lower value",0.993
same,normalized growth,"locus YKR026C, strain gcn3, stronger effect = lower value",0.991
same,normalized growth,"locus YKR091W, strain srl3, stronger effect = lower value",0.989
same,normalized growth,"locus YLL001W, strain dnm1, stronger effect = lower value",0.977
same,normalized growth,"locus YLL026W, stronger effect = lower value",0.995
same,normalized growth,"locus YLL041C, strain sdh2, stronger effect = lower value",0.992
same,normalized growth,"locus YLR027C, strain aat2, stronger effect = lower value",0.998
same,normalized growth,"locus YLR113W, strain HOG1, stronger effect = lower value",0.954
same,normalized growth,"locus YLR221C, strain rsa3, stronger effect = lower value",1
same,normalized growth,"locus YLR258W, strain gsy2, stronger effect = lower value",0.995
same,normalized growth,"locus YLR262C, strain YPT6 (second series), stronger effect = lower value",0.989
same,normalized growth,"locus YLR320W, strain mms22, stronger effect = lower value",0.994
same,normalized growth,"locus YLR342W, strain FKS1, stronger effect = lower value",0.984
same,normalized growth,"locus YLR357W, strain rsc2, stronger effect = lower value",0.994
same,normalized growth,"locus YLR370C, strain arc18, stronger effect = lower value",0.986
same,normalized growth,"locus YLR384C, strain iki3, stronger effect = lower value",0.991
same,normalized growth,"locus YML120C, strain ndi1, stronger effect = lower value",1
same,normalized growth,"locus YMR058W, strain fet3, stronger effect = lower value",1
same,normalized growth,"locus YMR125W, strain sto1, stronger effect = lower value",0.983
same,normalized growth,"locus YMR129W, stronger effect = lower value",0.997
same,normalized growth,"locus YMR205C, strain PFK2, stronger effect = lower value",0.986
same,normalized growth,"locus YMR231W, strain pep5, stronger effect = lower value",0.999
same,normalized growth,"locus YNL071W, strain lat1, stronger effect = lower value",0.993
same,normalized growth,"locus YNL183C, strain NPR1, stronger effect = lower value",0.922
same,normalized growth,"locus YNL209W, strain ssb2, stronger effect = lower value",0.993
same,normalized growth,"locus YNL248C, strain rpa49, stronger effect = lower value",0.988
same,normalized growth,"locus YNL322C, strain KRE1 (second series), stronger effect = lower value",0.985
same,normalized growth,"locus YNR049C, strain mso1, stronger effect = lower value",0.99
same,normalized growth,"locus YOR001W, strain rrp6, stronger effect = lower value",0.993
same,normalized growth,"locus YOR070C, strain gyp1, stronger effect = lower value",0.996
same,normalized growth,"locus YOR080W, strain dia2, stronger effect = lower value",0.977
same,normalized growth,"locus YOR083W, strain WHI5, stronger effect = lower value",0.997
same,normalized growth,"locus YOR106W, strain vam3, stronger effect = lower value",0.993
same,normalized growth,"locus YOR231W, strain MKK1, stronger effect = lower value",0.97
same,normalized growth,"locus YOR265W, strain rbl2, stronger effect = lower value",0.994
same,normalized growth,"locus YOR270C, strain vph1, stronger effect = lower value",0.895
same,normalized growth,"locus YOR290C, strain snf2, stronger effect = lower value",1.01
same,normalized growth,"locus YPL051W, strain arl3, stronger effect = lower value",1
same,normalized growth,"locus YPL078C, strain atp4, stronger effect = lower value",0.974
same,normalized growth,"locus YPL106C, strain sse1, stronger effect = lower value",1
same,normalized growth,"locus YPL240C, strain hsp82, stronger effect = lower value",1
same,normalized growth,"locus YPL256C, strain CLN2, stronger effect = lower value",0.955
C[C@H](NC(=O)/C(C#N)=C/c1ccc(O)c(O)c1)c1ccccc1,normalized growth,[13],0.985
same,normalized growth,[1],1.04
same,normalized growth,[2],0.961
same,normalized growth,[14],0.936
same,normalized growth,[3],0.992
same,normalized growth,[4],0.985
same,normalized growth,"locus YGR229C, strain SMI1, stronger effect = lower value",0.93
same,normalized growth,[5],0.961
same,normalized growth,"locus YMR263W, strain SAP30, stronger effect = lower value",1
same,normalized growth,[6],1.02
same,normalized growth,[7],0.978
same,normalized growth,[8],0.991
same,normalized growth,[9],0.987
same,normalized growth,[10],1
same,normalized growth,[12],0.968
same,normalized growth,[15],0.924
